Laboratory results taken from PMC9911399, “Two distinct binding modes provide the RNA-binding protein RbFox with extraordinary sequence specificity”.
Changes are numbered by the printed parent chain; changes in the protein carry UniProt numbers. Over roughly 16,000 sequences, “ka relative to ugcaugu” has its median near 0.096; the highest 2% begin near 0.35. Shown is part of a subset that was picked to be rich in the highest values.

B1: UGUACAC (DNA:RNA)
RNA: GGGAGACCGGAAUUCAGAUUGUCCUGUACACUUAAAUCCCGUCGUAGCCACCA
DNA 1: CAATCTGAATTCCGGTCTCCC
DNA 2: TGGTGGCTACGACGGGATT
B2: GUCUCAC (DNA:RNA)
RNA: B1 RNA with U25G, G26U, U27C, A28U
DNA 1: CAATCTGAATTCCGGTCTCCC
DNA 2: TGGTGGCTACGACGGGATT
B3: GGGUCUA (DNA:RNA)
RNA: B1 RNA with U25G, U27G, A28U, A30U, C31A
DNA 1: CAATCTGAATTCCGGTCTCCC
DNA 2: TGGTGGCTACGACGGGATT
B4: UAACUCU (DNA:RNA)
RNA: B1 RNA with G26A, U27A, A28C, C29U, A30C, C31U
DNA 1: CAATCTGAATTCCGGTCTCCC
DNA 2: TGGTGGCTACGACGGGATT
B5: UCUGACU (DNA:RNA)
RNA: B1 RNA with G26C, A28G, C29A, A30C, C31U
DNA 1: CAATCTGAATTCCGGTCTCCC
DNA 2: TGGTGGCTACGACGGGATT
B6: AACCUGA (DNA:RNA)
RNA: GGGAGACCGGAAUUCAGAUUGUCCAACCUGAUUAAAUCCCGUCGUAGCCACCA
DNA 1: CAATCTGAATTCCGGTCTCCC
DNA 2: TGGTGGCTACGACGGGATT
B7: CAACUCG (DNA:RNA)
RNA: B6 RNA with A25C, C27A, G30C, A31G
DNA 1: CAATCTGAATTCCGGTCTCCC
DNA 2: TGGTGGCTACGACGGGATT
B8: UGUGUUC (DNA:RNA)
RNA: B1 RNA with A28G, C29U, A30U
DNA 1: CAATCTGAATTCCGGTCTCCC
DNA 2: TGGTGGCTACGACGGGATT
B9: CACUGAA (DNA:RNA)
RNA: B6 RNA with A25C, C28U, U29G, G30A
DNA 1: CAATCTGAATTCCGGTCTCCC
DNA 2: TGGTGGCTACGACGGGATT

These binders were tested against T1, RBFOX1 RRM RbFoxmut (Fox-RRM*) (Homo sapiens, UniProt Q9NWB1 109-208, R118D;E147R;N151S;E152T) (assay: EMSA; HiTS-Eq, 1 nM pool, 10 min; buffer printed only for the single-RNA assays: 10 mM Tris pH 7.5, 150 mM NaCl, 3.4 mM EDTA, 0.001% NP-40, 30 C). Details: tags: His6 N-terminal (pET28a); label: 5' 32P.
T1 sequence: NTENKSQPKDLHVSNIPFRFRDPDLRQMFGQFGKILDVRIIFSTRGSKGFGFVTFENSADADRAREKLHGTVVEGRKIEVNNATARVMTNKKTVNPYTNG
Method in brief: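 Purified wild-type or mutant RbFox RRM at increasing concentrations was equilibrated with 1 nM of 5′-radiolabelled RNA carrying 7 randomized nucleotides for 10 min in 50 µL. Unbound RNA was separated by 8% native PAGE and sequenced. Relative association constants came from read-count changes of each RNA species compared with the control reaction, normalised to the cognate motif.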
For B1, the binding signal was 0.0562 KA relative to UGCAUGU. In the case of B2, the binding signal is reported as 0.0695 KA relative to UGCAUGU. For B3, the binding signal was 0.1 KA relative to UGCAUGU. B4 was tested, and the binding signal was 0.0488 KA relative to UGCAUGU. In the case of B5, the binding signal is reported as 0.0694 KA relative to UGCAUGU. With B6 the binding signal was 0.0413 KA relative to UGCAUGU. In the case of B7, the binding signal is reported as 0.142 KA relative to UGCAUGU. For B8, the binding signal was 0.108 KA relative to UGCAUGU. For B9, the binding signal was 0.0869 KA relative to UGCAUGU.
